Screening results as filed in PubChem BioAssay.
An excerpt weighted towards active compounds, which were near 0.78% of everything screened.
BLM inh – qHTS Assay for Inhibitors of Bloom's syndrome helicase (BLM) | RecQ-like DNA helicase BLM (Homo sapiens), P54132 | recombinant BLM DNA unwinding, fluorescence dequenching | Potency, µM (titrated, usually from 56.1 µM), for the others: at the highest dose activity change, negative = inhibition, actives largely listed as inhibitors | 350,000 tested, 0.2% active | AID 2528, 2010;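 also: plate controls were vehicle for no effect and no enzyme for full effect; nearly all actives have a fitted effect of over 35% in size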
Target sequence (P54132 whole entry, looked up): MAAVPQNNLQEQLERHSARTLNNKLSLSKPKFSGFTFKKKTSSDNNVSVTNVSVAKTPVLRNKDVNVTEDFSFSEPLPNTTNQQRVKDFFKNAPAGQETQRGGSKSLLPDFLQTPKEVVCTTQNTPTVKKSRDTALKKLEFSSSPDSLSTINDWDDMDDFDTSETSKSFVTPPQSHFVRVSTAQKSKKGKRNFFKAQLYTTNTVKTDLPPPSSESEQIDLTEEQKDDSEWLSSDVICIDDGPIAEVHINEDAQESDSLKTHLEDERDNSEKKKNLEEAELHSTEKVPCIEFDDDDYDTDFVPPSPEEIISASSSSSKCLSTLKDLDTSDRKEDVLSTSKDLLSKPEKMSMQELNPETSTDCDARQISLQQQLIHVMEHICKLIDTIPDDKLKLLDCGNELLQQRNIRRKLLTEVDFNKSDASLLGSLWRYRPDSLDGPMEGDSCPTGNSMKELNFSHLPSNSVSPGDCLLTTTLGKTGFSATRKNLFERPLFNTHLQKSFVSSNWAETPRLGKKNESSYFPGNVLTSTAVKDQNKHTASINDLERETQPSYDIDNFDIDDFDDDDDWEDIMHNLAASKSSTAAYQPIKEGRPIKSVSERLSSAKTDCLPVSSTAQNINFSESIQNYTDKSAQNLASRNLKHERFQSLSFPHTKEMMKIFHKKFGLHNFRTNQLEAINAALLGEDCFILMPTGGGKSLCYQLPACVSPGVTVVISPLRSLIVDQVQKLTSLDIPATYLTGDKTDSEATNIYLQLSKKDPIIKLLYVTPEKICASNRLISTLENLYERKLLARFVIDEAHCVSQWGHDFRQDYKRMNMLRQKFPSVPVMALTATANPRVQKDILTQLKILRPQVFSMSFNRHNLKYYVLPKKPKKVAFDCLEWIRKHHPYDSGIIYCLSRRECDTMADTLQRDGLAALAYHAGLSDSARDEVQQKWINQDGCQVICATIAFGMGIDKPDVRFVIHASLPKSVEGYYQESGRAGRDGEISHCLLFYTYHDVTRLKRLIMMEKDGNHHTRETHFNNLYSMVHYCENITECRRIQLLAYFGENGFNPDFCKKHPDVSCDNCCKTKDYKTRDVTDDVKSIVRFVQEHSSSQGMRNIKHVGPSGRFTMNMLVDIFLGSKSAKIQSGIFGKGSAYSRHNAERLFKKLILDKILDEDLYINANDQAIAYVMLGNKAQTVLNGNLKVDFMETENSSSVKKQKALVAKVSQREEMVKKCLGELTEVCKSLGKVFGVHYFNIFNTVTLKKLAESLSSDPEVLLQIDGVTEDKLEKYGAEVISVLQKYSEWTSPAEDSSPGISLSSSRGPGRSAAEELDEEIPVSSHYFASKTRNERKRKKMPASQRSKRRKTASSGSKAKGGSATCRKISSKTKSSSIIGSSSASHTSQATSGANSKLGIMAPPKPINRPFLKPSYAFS
RECQ1 helicase – qHTS Assay for Inhibitors of RecQ-Like Dna Helicase 1 (RECQ1); ATP-dependent DNA helicase Q1 (Homo sapiens), P46063; RECQ1 DNA unwinding, red fluorescence kinetic read; Potency, µM (series often up to 57.3 µM), for the others: top-dose activity, negative = inhibition, actives largely listed as inhibitors; 240,000 tested, 0.54% active;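 also: plate controls were vehicle for no effect and no enzyme for full effect; nearly all actives have a fitted effect of over 30% in size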
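RECQ1T1 50 nM; forked duplex (20 bp + 30-nt ss tails) 200 nM, ATP 2 mM final; pH 8.0, 2 mM MgCl2, 2.5 ug/ml poly(dI-dC); 15 min compound preincubation; discontinuous kinetic read over 2 h at RT.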
APE1 inh-1 – qHTS Assay for Inhibitors of the Human Apurinic/apyrimidinic Endonuclease 1 (APE1); DNA repair nuclease/redox regulator APEX1 (Homo sapiens), P27695; recombinant APE1, TAMRA/BHQ-2 abasic DNA cleavage fluorescence; Potency, µM (top dose mostly 65.8 µM), without a hit: top-dose activity change, negative = inhibition, hits mostly inhibitors; 350,000 tested, 0.35% active; AID 2517, 2012;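 also: plate controls were vehicle for no effect and reference inhibitor for full effect; nearly all actives have a fitted effect of over 55% in size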
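Quantitative HTS: incision of a TAMRA/BHQ-2 double-stranded substrate bearing a tetrahydrofuran abasic site by 0.75 nM APE1 raises fluorescence. Substrate 50 nM final, added after 15 min compound preincubation at room temperature; progress as third-minus-first kinetic read difference.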
L3MBTL1 block – qHTS Assay for the Inhibitors of L3MBTL1; Lethal(3)malignant brain tumor-like protein 1 (Homo sapiens), Q9Y468; AlphaScreen L3MBTL1–H3K9me1 peptide binding; Potency, µM (titrated, usually from 57.1 µM), for the others: at the top dose activity, negative = inhibition, hits mostly inhibitors; 230,000 tested, 0.66% active; also: nearly all actives have a fitted effect of over 60% in size
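Displacement of a biotinylated histone H3(1-15) peptide monomethylated at Lys9 (75 nM) from L3MBTL1 (50 nM) was measured by AlphaScreen after a 30 min room-temperature compound incubation; cefsulodin titration served as intraplate control.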
DNA dye displace – Counterscreen for APE1 Inhibitors: Fluorescent Dye Displacement Assay; Potency, µM (titrated, usually from 28.5 µM), for inactives: at the highest dose activity change, negative = inhibition, actives largely listed as inhibitors; DNA fluorescent dye displacement counterscreen, fluorescence; 480 tested, 7% active; shares compounds with APE1 inh-1;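 also: loss of thiazole orange fluorescence as the dye is displaced from duplex DNA; 0% = ThO with dsDNA and no compound and -100% = ThO without dsDNA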
EndoIV counter – Counterscreen for APE1 Inhibitors: qHTS Assay for Inhibitors of Endonuclease IV; shares compounds with APE1 inh-1; E. coli Endo IV, fluorogenic AP-site DNA cleavage; Potency, µM (top dose mostly 27.1 µM), for inactives: top-dose activity change, negative = inhibition, usual class: inhibitors; 560 tested, 4% active;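 also: plate controls were uninhibited enzyme wells for no effect and no enzyme buffer wells for full effect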
APE1 inh-2 – Confirmation qHTS Assay for Inhibitors of the Human Apurinic/apyrimidinic Endonuclease 1 (APE1); shares compounds with APE1 inh-1; purified APE1, fluorogenic abasic-site DNA cleavage; Potency, µM (titrated, usually from 57.1 µM), for the others: top-dose activity change, negative = inhibition, hits mostly inhibitors; AID 2572, 2010; 750 tested, 44% active; also: nearly all actives have a fitted effect of over 30% in size
APE1 FP inh – qHTS FP-Based Assay for Inhibitors of the Human Apurinic/apyrimidinic Endonuclease 1 (APE1). shares compounds with APE1 inh-1. APE1 binding to TAMRA-labelled double-stranded DNA, fluorescence polarization displacement. Potency, µM (top dose mostly 28.5 µM), without a hit: at the top dose activity, negative = inhibition, usual class: inhibitors. 480 tested, 7% active
* = called active by the depositor; i = inactive; ? = inconclusive; . = not tested or not shown; ! = not active in a repeat; [ ] = remark or other dose. Calls follow the shape of the dose curve; as a rule, active = well fitted curve in the direction sought with a large enough effect; inconclusive = small, poorly fitted or top-dose-only effect, or another doubt; inactive = no such curve, though single readings can be large; an effect the other way counts as inactive or inconclusive. Unless noted, % is scaled to controls: 0 for no effect and ±100 for the full control effect; potency is read from the fitted curve at half-maximal effect.

SMILES | BLM inh | RECQ1 helicase | APE1 inh-1 | L3MBTL1 block | DNA dye displace | EndoIV counter | APE1 inh-2 | APE1 FP inh
COc1ccc(CCNC(=O)c2ccc3nc(-c4ccco4)c(-c4ccco4)nc3c2)cc1OC | 14µM* | 16µM* | 8.9µM*! | ? | . | . | 16µM* | .
CCCCCCC/C=C\CCCCCCCCC(=O)O | . | ? | 0% | . | . | -22%[57.1 µM] | -67% | .
O=C(O)c1ccc(COc2ccc3c4c(c(=O)oc3c2)CCC4)o1 | -12% | i | ? | ? | -17% | 5% | 13µM* | ?
CC(C)(C)n1ncc2c(=O)n(Cc3ccc(SC(F)(F)F)cc3)cnc21 | . | . | -7% | . | . | . | . | .
COc1ccc(CNC(=O)C2CCN(Cc3nc(-c4ccc(Cl)cc4)oc3C)CC2)cc1 | 0% | . | . | . | . | . | . | .
Oc1ccc(/C=N/N2CCOCC2)c(O)c1O | -7% | 12% | 7.1µM* | 14µM* | -5% | 21% | ? | -13%
Cc1nc(N=Nc2ccc(C(=O)O)cc2)c(COP(=O)(O)O)c(C=O)c1O | . | -1% | ? | . | . | -10%[57.1 µM] | 14µM* | .
Cc1ccccc1NC(=O)CSc1nnc(-c2ccco2)c(-c2ccco2)n1 | 1% | i | 4.5µM* | -90% | -24% | 15% | 16µM* | -8%
NC(=O)c1ccc2nc(NC(=O)c3ccc(N)cc3)sc2c1 | -9% | -22% | -4% | -6% | . | . | ? | .
COc1ccc(Oc2nc3c(c(=O)n(Cc4ccccc4Cl)c(=O)n3C)n2C)cc1 | -10% | . | . | . | . | . | . | .
CO/N=C(\C(=O)N[C@@H]1C(=O)N2C(C(=O)O)=C(COC(C)=O)CS[C@@H]12)c1csc(N)n1 | -10% | -2%[25.9 µM] | . | . | -6%[57.1 µM] | 23%[57.1 µM] | 28µM* | -12%[57.1 µM]
O=C1c2ccccc2C(=O)c2c1ccc(O)c2O | -18% | ? | ? | . | ? | 91%[57.1 µM] | ? | -5%[57.1 µM]
CN(C)CCCNc1nc(-c2ccccc2)nc2ccccc12 | 20% | 43% | 5% | -2% | . | . | . | .
CCCCCCCC1=Cc2ccccc2C(CC(=O)c2ccccc2)N1C(=O)OC (configuration not stated) | 3%[12.4 µM] | 14%[11.5 µM] | -7%[12.4 µM] | . | . | . | . | .
CCCCN1C(=O)C(O)(CC(=O)c2ccc(C(C)(C)C)cc2)c2ccccc21 (configuration not stated) | -15% | . | . | . | . | . | . | .
COc1ccc(C(CC(=O)N2CCCCC2)c2c(OC)cc(OC)c3c(-c4ccccc4)cc(=O)oc23)cc1 (configuration not stated) | -27% | ? | 25µM* | . | 13% | ? | 7.9µM* | 14µM*
CCN1/C(=C/C=C/c2oc3ccc4ccccc4c3[n+]2CC)Oc2ccc3ccccc3c21 | -29% | i | 25µM* | ? | 142% | 3.2µM* | 8.9µM* | i
Cc1ccc(NC(=O)CN2C(=O)S/C(=C\c3cccn3-c3cccc(C(=O)O)c3)C2=O)c(C)c1 | ? | -26% | 8.9µM* | ? | 207% | ? | 13µM* | 16µM*
Cc1ccc2c(c1)c(CC(NC(=O)c1ccccc1Oc1ccccc1)C(=O)O)cn2C(=O)OCc1ccccc1 (configuration not stated) | -18% | ? | -6% | . | . | . | . | .
C[C@H]1c2cccc(O)c2C(O)=C2C(=O)[C@]3(O)C(O)=C(C(N)=O)C(=O)C(N(C)C)[C@@H]3[C@@H](O)C21 (some centres not stated) | . | i | 4% | . | . | . | . | .
Cc1ccccc1NC(=O)CN1C(=O)S/C(=C\c2cccn2-c2cccc(C(=O)O)c2)C1=O | -13% | ? | ? | ? | . | . | ? | .
CC1=C(C#N)c2nc(N)c(C#N)c(C)c2/C1=C\c1ccc(-c2ccccc2C(=O)O)o1 | -9% | 11µM* | 25µM* | 16µM* | 11µM* | 15% | 14µM* | 13µM*
O=S(=O)(Nc1cccc2cccnc12)c1ccc(Br)s1 | -11% | -4% | -3% | . | . | . | . | .
COC(=O)c1ccc(NC(=O)CSc2cn(CC(=O)N3CCCCCC3)c3ccccc23)cc1 | -2% | . | . | . | . | . | . | .
Cn1c(SCC(=O)O)nc2sc3c(c2c1=O)CCC3 | 4% | . | -10% | 4% | . | . | . | .
SMILES | BLM inh | RECQ1 helicase | APE1 inh-1 | L3MBTL1 block | DNA dye displace | EndoIV counter | APE1 inh-2 | APE1 FP inh
Cc1ccc(Cl)cc1NC1=C/C(=N\S(=O)(=O)c2cccs2)c2ccccc2C1=O | -18% | i | -4% | . | . | . | . | .
Cc1ccc(S(=O)(=O)Nc2cccc3ccc(C)nc23)cc1 | 2% | i | -6% | . | . | . | . | .
CN=c1scc(C)n1/N=C/c1ccc(O)c(O)c1O | ? | 10µM* | 7.1µM* | . | ? | 93% | 14µM* | 8%
CC[C@H](NC(=O)[C@H](CCCN=C(N)N)NC(=O)[C@H](Cc1c[nH]c2ccccc12)NC(=O)[C@@H](N)CS)C(=O)N[C@@H](CCCN=C(N)N)C(=O)N[C@@H](Cc1ccc(O)cc1)C(N)=O | 20% | 0% | -4% | . | . | . | . | .
CO[C@H]1COC(=O)[C@@H](CCSC)NC(=O)C/C=C\[C@@H](C)COC(=O)[C@@H](OCc2ccccc2)/C=C\[C@@H]1C | -3%[12.4 µM] | -7%[11.5 µM] | ? | . | . | . | . | .
O=C1N/C(=C/c2cccn2-c2ccc(F)cc2)C(=O)N1Cc1ccccc1F | -2% | -4% | -2% | 0% | . | . | . | .
CCCCOc1cccc(C(=O)N(Cc2cccs2)c2ccc(OC)cc2)c1 | -12% | . | . | . | . | . | . | .
CCN(CC)CCNc1ccc(CO)c2sc3ccccc3c(=O)c12 | 83% | -1% | ? | -2% | 7.9µM* | -14%[57.1 µM] | 16µM* | -56%[57.1 µM]
CCOC(=O)CNC(=O)O[C@@H]1C(=O)c2cc(Br)ccc2O[C@H]1c1cccc(OC)c1 | 0% | -1% | -4% | . | . | . | . | .
O=c1c(O)c(-c2ccc(O)c(O)c2)oc2cc(O)ccc12 | -26% | 3.2µM*! | ? | . | 2.8µM* | 232%[57.1 µM] | 0.89µM* | 6%[57.1 µM]
